# Results from the supplement of paper PMC8007513.
# Where a name gives a salt, the structure may show the parent alone. ± gives the standard error. Screen size: about 1,300 compounds; about 130 (10%) showed an effect of 50% or more. For the sample, strong results were picked, then their nearest neighbours and some compounds at random.
# Test system: Trichoderma virens ATCC 9645
# Test: growth yield (OD600) with compound + IPBC relative to untreated control; higher = less growth inhibition
# Conditions: compound concentration: 100 uM, IPBC concentration: 200 ng/ml
# Summary of the method: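 Trichoderma virens ATCC 9645 spores, from potato dextrose agar plates grown for 7 days, were brought to 15,000 spores ml^−1 in potato dextrose broth and dispensed as 100 μl aliquots into 96-well plates. Each aliquot received library compounds at 100 μM final, with or without a biocide at 200 ng ml^−1, before growth at 30 °C and OD600 readings on a BioTek EL800 at 40 h and 72 h. Growth is expressed relative to the control containing neither agent and represents means of duplicate screens.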
Structure (SMILES),growth yield (40 h) [%],growth yield (72 h) [%]
Nc1cc(-c2ccncc2)c[nH]c1=O [Amrinone] + CCCCNC(=O)OCC#CI [3-iodo-2-propynyl butylcarbamate (IPBC)],106,41.3
COc1ccc(CN2CCN(C(c3ccc(F)cc3)c3ccc(F)cc3)CC2)c(OC)c1OC [Lomerizine hydrochloride] + CCCCNC(=O)OCC#CI [3-iodo-2-propynyl butylcarbamate (IPBC)],71.8 ± 5.7,97.4 ± 4.9
Nc1nc(F)nc2c1ncn2[C@@H]1O[C@H](CO)[C@@H](O)[C@@H]1O [Fludarabine] + CCCCNC(=O)OCC#CI [3-iodo-2-propynyl butylcarbamate (IPBC)],85.3 ± 2.4,86.6 ± 1.1
C=CC[N@@+]12CC[C@@]34c5ccccc5N5/C=C6/[C@H]7C[C@H]8[C@@]9(CC[N@@+]8(CC=C)C/C7=C/CO)c7ccccc7N(/C=C(/[C@@H](C[C@@H]31)/C(=C\CO)C2)[C@H]54)[C@@H]69 [Alcuronium chloride] + CCCCNC(=O)OCC#CI [3-iodo-2-propynyl butylcarbamate (IPBC)],6.83 ± 0.16,35.4 ± 3.4
O=C(O)COCCN1CCN(C(c2ccccc2)c2ccc(Cl)cc2)CC1 (stereo not given) [Cetirizine dihydrochloride] + CCCCNC(=O)OCC#CI [3-iodo-2-propynyl butylcarbamate (IPBC)],88.5 ± 6.8,93.8 ± 3.8
CN1[C@@H]2C[C@@H](OC(=O)[C@H](CO)c3ccccc3)C[C@H]1[C@@H]1O[C@@H]12 [Scopolamine hydrochloride] + CCCCNC(=O)OCC#CI [3-iodo-2-propynyl butylcarbamate (IPBC)],94.4 ± 7.9,94.1 ± 3.5
CN1CCN(C(c2ccccc2)c2ccccc2)CC1 [Cyclizine hydrochloride] + CCCCNC(=O)OCC#CI [3-iodo-2-propynyl butylcarbamate (IPBC)],82.6 ± 1.3,87.6 ± 2
CC(C)NC[C@H](O)COc1ccc(CC(N)=O)cc1 [(S)-(-)-Atenolol] + CCCCNC(=O)OCC#CI [3-iodo-2-propynyl butylcarbamate (IPBC)],82.8 ± 1.8,88.2 ± 0.1
Nc1nc(=S)c2ncn([C@@H]3O[C@H](CO)[C@@H](O)[C@H]3O)c2[nH]1 [Thioguanosine] + CCCCNC(=O)OCC#CI [3-iodo-2-propynyl butylcarbamate (IPBC)],46.1 ± 0.64,88.3 ± 2.3
CC1=C(C(=O)O)N2C(=O)[C@@H](NC(=O)[C@H](N)c3ccc(O)cc3)[C@H]2SC1 [Cefadroxil] + CCCCNC(=O)OCC#CI [3-iodo-2-propynyl butylcarbamate (IPBC)],81.5 ± 1.8,88.5 ± 1.5
Cc1cnc(C(=O)O)c[n+]1[O-] [Acipimox] + CCCCNC(=O)OCC#CI [3-iodo-2-propynyl butylcarbamate (IPBC)],85.3 ± 0.48,90.72 ± 0.1
Fc1ccc(C(c2ccc(F)cc2)N2CCN(C/C=C/c3ccccc3)CC2)cc1 [Flunarizine dihydrochloride] + CCCCNC(=O)OCC#CI [3-iodo-2-propynyl butylcarbamate (IPBC)],3.81 ± 0.32,3.78 ± 0.42
CNCCC(Oc1ccc(C(F)(F)F)cc1)c1ccccc1 (stereo not given) [Fluoxetine hydrochloride] + CCCCNC(=O)OCC#CI [3-iodo-2-propynyl butylcarbamate (IPBC)],71.8 ± 4.8,96.9 ± 2.9
C[C@H]1NC(=O)NC1=O [Methylhydantoin-5-(D)] + CCCCNC(=O)OCC#CI [3-iodo-2-propynyl butylcarbamate (IPBC)],97.4 ± 14,95.4 ± 8.4
C(=C\c1ccccc1)/CN1CCN(C(c2ccccc2)c2ccccc2)CC1 [Cinnarizine] + CCCCNC(=O)OCC#CI [3-iodo-2-propynyl butylcarbamate (IPBC)],34.9 ± 5.1,93.1 ± 4
CCCNC(C)C(=O)Nc1ccccc1C (stereo not given) [Prilocaine hydrochloride] + CCCCNC(=O)OCC#CI [3-iodo-2-propynyl butylcarbamate (IPBC)],86.4,95.54 ± 0.52
CN1C(=O)CCS(=O)(=O)C1c1ccc(Cl)cc1 (stereo not given) [Chlormezanone] + CCCCNC(=O)OCC#CI [3-iodo-2-propynyl butylcarbamate (IPBC)],86.7 ± 3.2,92.5 ± 1.7
OCCOCCN1CCN(C(c2ccccc2)c2ccc(Cl)cc2)CC1 (stereo not given) [Hydroxyzine dihydrochloride] + CCCCNC(=O)OCC#CI [3-iodo-2-propynyl butylcarbamate (IPBC)],76.08 ± 0.16,95.9 ± 2.5
Cc1[nH]c(=O)c(C#N)cc1-c1ccncc1 [Milrinone] + CCCCNC(=O)OCC#CI [3-iodo-2-propynyl butylcarbamate (IPBC)],89.11 ± 0.48,92.9 ± 1.9
O=C(Nc1ccc([N+](=O)[O-])cc1Cl)c1cc(Cl)ccc1O [Niclosamide] + CCCCNC(=O)OCC#CI [3-iodo-2-propynyl butylcarbamate (IPBC)],83.7 ± 2.4,90.4 ± 2.5
Nc1ncnc2c1ncn2[C@@H]1O[C@H](CO)[C@@H](O)[C@@H]1O [Vidarabine] + CCCCNC(=O)OCC#CI [3-iodo-2-propynyl butylcarbamate (IPBC)],121 ± 11,109 ± 7.3
CCc1cc(C(N)=S)ccn1 [Ethionamide] + CCCCNC(=O)OCC#CI [3-iodo-2-propynyl butylcarbamate (IPBC)],82 ± 2.5,90.61 ± 0.63
CN(C)CCCO[C@@H]1[C@H]2OC(C)(C)O[C@H]2O[C@@H]1[C@H](O)CO [Amiprilose hydrochloride] + CCCCNC(=O)OCC#CI [3-iodo-2-propynyl butylcarbamate (IPBC)],89.4 ± 4.9,93.3 ± 4.6
CC(C)[C@H](N)C(=O)OCCOCn1cnc2c(=O)nc(N)[nH]c21 [Valacyclovir hydrochloride] + CCCCNC(=O)OCC#CI [3-iodo-2-propynyl butylcarbamate (IPBC)],86.7 ± 3.2,96.4 ± 2.6
Cn1ccnc1S [Methimazole] + CCCCNC(=O)OCC#CI [3-iodo-2-propynyl butylcarbamate (IPBC)],120 ± 16,111 ± 12
